Assay outcomes (PubChem BioAssay)
The list is not random: actives were taken first. Their share in the collection is about 5.3%.
Measles CPE = protection of cells from measles virus; protection (pct of control), % at 4 µM; AID 841; Measles virus-infected cells, CPE protection, absorbance; actives 1.5% (n = 140,000); in the data active = protection mostly above about 24%, no sharp cut-off; inactive = mostly below about 26%
PostGolgi yeast = growth inhibition of a yeast mutant, post-Golgi transport screen; post-Golgi transport phenotypic cell assay; inhibition, % at 10 µM; actives 0.9% (n = 98,000); AID 739;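 also: yeast cells grown in 1536-well plates; yeast grown about 18 h at 30C before absorbance read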
PostGolgi ctrl = growth of the yeast control strain, post-Golgi counter-screen; inhibition, % at 10 µM; efflux-deficient yeast background strain, growth absorbance A615, 16 h; actives 5% (n = 98,000); AID 738
MT1-MMP txn act = MT1-MMP promoter transcription activation; HT1080 MT1-MMP promoter luciferase reporter, luminescence, overnight; active compounds read high; activation factor at 10 µM; actives 0.16% (n = 86,000); AID 750;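 active = activation factor of at least 2 for MT1-MMP transcription at 10 µM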
An asterisk follows results filed as active; . = not tested or not shown. Rule as the data show it, unless noted: active = inhibition above about 30%; inactive = the rest.

SMILES	Measles CPE	PostGolgi yeast	PostGolgi ctrl	MT1-MMP txn act
Nc1nc(Cl)cc(N2CCC(c3cc(-c4ccc(Cl)cc4Cl)n[nH]3)CC2)n1	0	43*	82*	.
O=C(CC1(O)C(=O)Nc2ccccc21)c1ccc(-n2cccc2)cc1 (configuration not stated)	27	-4	31*	1.1
O=C(NC1CCN(C(=O)N2CCOCC2)CC1)c1ccccc1	2	2	34*	1.1
CCOc1cc(/C=N/O)cc(Br)c1OCc1ccc(Cl)cc1	5	4	37*	.
COc1cc(CN2CCN(c3ccc(C)cc3)CC2)cc([N+](=O)[O-])c1O	25	92*	9	.
Clc1ccc(OCCCc2nc(-c3cccnc3)no2)c(Cl)c1	17	-3	34*	1
Cc1ccccc1N=C1NN=C(c2ccccc2F)CS1	6	.	.	.
COC(=O)[C@@]1(Cc2ccc(OC)cc2)[C@H]2c3cc(C(=O)N(C)C)n(CCF)c3C[C@H]2CN1C(=O)c1ccccc1	.	.	.	1.2
Cc1cc(C(=O)N/N=C/C=C/c2ccc3c(c2)OCO3)n[nH]1	25*	-5	7	.
CC1(C)CSC(=NCc2ccccc2)N1C(=O)c1cccc([N+](=O)[O-])c1	12	.	.	.
Cc1ccc(S(=O)(=O)N/N=C\c2ccc([N+](=O)[O-])o2)cc1	1	-2	10	.
Cc1ccccc1Cn1c(=O)c2c(nc3n2CCCN3Cc2ccccc2)n(C)c1=O	.	.	.	1
CN(C)C(=O)N1CCC(C(=O)NCc2ccccc2)CC1	19	-8	38*	1
Fc1cccc(Nc2nc3ccccc3n3nnnc23)c1	2	3	7	.
COCCN(C(=O)Cc1cccs1)c1nnc(-c2cccnc2)s1	20*	-4	10	1
CCOc1ccc(/C=C/[N+](=O)[O-])c2ccccc12	1	78*	81*	.
O=C(O)CSC1CC(=O)N(c2ccc(Cl)cc2)C1=O (configuration not stated)	5	.	.	1.3
CCOC(=O)c1ccc(NC(=O)c2nn(C)cc2Br)cc1	4	1	35*	1.5
Cc1ccc(C2(C(F)(F)F)N=C3Sc4cc(C)ccc4N3C(=O)N2)cc1 (configuration not stated)	1	1	5	1.3
CC1CCCN(CCOCCOc2ccc(Br)cc2Cl)C1 (configuration not stated)	23	.	.	.
Nc1nnnn1/N=C/c1cccc(O)c1	24	-12	1	.
N#Cc1ccccc1Cn1c(=O)n(C2CCCC2)c(=O)c2ccccc21	9	5	30*	1.2
Cc1cccc(NC(NC(=O)Cc2ccccc2)C(Cl)(Cl)Cl)c1 (configuration not stated)	58*	.	.	.
O=C(Cn1cc2c(n1)CCCC2)N1CCc2ccccc21	10	5	38*	.
Cc1cccc(OCCCSc2nc3ccccc3[nH]2)c1	15	2	34*	.
SMILES	Measles CPE	PostGolgi yeast	PostGolgi ctrl	MT1-MMP txn act
COc1ccc(C2CC(=O)C(C=NCCCN3CCOCC3)=C(O)C2)cc1 (configuration not stated)	29	-4	39*	1
O=S(=O)(c1ccc(-c2cn3ccccc3n2)cc1)N1CCOCC1	63*	-2	3	.
Cc1occc1C(=O)Nc1ccc(Br)cc1F	3	5	7	1.5
CC(C)Cn1c(=O)c(C(=O)Nc2cnccn2)c(O)c2ccccc21	2	6	39*	1.1
CCN1C(=O)N(c2ccc(Cl)cc2)C(C)=CC1(C)C	5	-4	10	1.2
Cc1ccnn1CC(=O)N/N=C/c1cccs1	6	.	.	.
COc1ccc(OC)c(NC(=O)C2CCN(c3nc(C)cc(C)n3)CC2)c1	6	1	37*	1.1
O=C(CN1CCC(C(O)(c2ccccc2)c2ccccc2)CC1)Nc1cc(Cl)ccc1Cl	8	8	37*	.
COC(=O)c1ccc(OC)cc1OCC(=O)N1CCN(c2ccc(F)cc2)CC1	23	4	4	.
CN(CC(=O)Nc1ccccc1N1CCOCC1)S(=O)(=O)c1ccc(F)cc1	4	-5	31*	1.1
O=C(Nc1nc(-c2cccs2)c(-c2ccccc2)s1)c1ccco1	9	36*	32*	1.1
O=C(COC(=O)CCCNC(=O)c1ccc(Cl)cc1)NC1CC1	48*	2	-2	1.3
O=C(O)CSc1c(-c2ccccc2)[nH]c2ccccc12	10	.	.	.
CCN(c1ccccc1)S(=O)(=O)c1ccc(NCC2COc3ccccc3O2)nc1 (configuration not stated)	5	15	56*	1.3
CCOc1cc(CNC(C)(C)CO)cc(Br)c1OCc1ccc(Cl)cc1Cl	2	13	91*	.
C=CCn1cc(/C=N\NC(=O)c2cc3c(ccc4ccccc43)o2)c2ccccc21	14	0	35*	.
CCC(C)(C)NC(=O)C(c1ccc(OC)cc1)N(Cc1cccs1)C(=O)CCC(=O)Nc1cc(C)on1 (configuration not stated)	10	.	.	1.2
Cc1ccc(-c2cc(C(F)F)n3ncc(C(=O)N4CCN(c5cccc(C)c5C)CC4)c3n2)cc1	4	24	10	1.2
CN1CCN(C(=O)NC2CCCN2S(=O)(=O)c2ccc(Cl)cc2)CC1 (configuration not stated)	10	1	9	1.1
CCOC(=O)c1cccnc1SCc1cc(=O)n2ccccc2n1	10	63*	28	1.2
CCC[C@@H]1C[C@@]1(CCC)C(NC(=O)c1ccco1)c1ccc(Cl)cc1 (some centres not stated)	.	.	.	1.1
COC(=O)c1[nH]nc(C(=O)OC(C)(C)C)c1-c1ccccc1	6	.	.	.
COC(=O)C1=NNC2(c3ccc(Cl)cc3)C(=O)N(c3ccccc3)C(=O)C12 (configuration not stated)	5	.	.	.
COC(=O)[C@@H]1C[C@@]2(O)[C@@H](O)[C@@H](O)[C@@H](O)C[C@H]2N1Cc1cc(F)ccc1F	.	.	.	1
CCCc1[nH]nc2c1C(c1cc(OC)cc(OC)c1)C(C#N)=C(N)O2 (configuration not stated)	83*	10	-4	0.9
SMILES	Measles CPE	PostGolgi yeast	PostGolgi ctrl	MT1-MMP txn act
CCC(C)NC(=O)c1c(N)n(/N=C/c2cccnc2)c2nc3ccccc3nc12 (configuration not stated)	5	0	16	0.9
O=C(Nc1nc(-c2cc(Cl)sc2Cl)cs1)c1ccccc1	22	3	10	.
CCCCCCNCc1c(F)cccc1Cl	57*	.	.	.
CCOc1cc(C(=O)N(C)Cc2cc3ccccc3[nH]c2=O)cc(OCC)c1OCC	64*	0	8	1.1
CCOC(=O)Cc1csc(NS(=O)(=O)c2ccc(Cl)cc2)n1	14	.	.	.
CC(=O)N(C(C)=O)S(=O)(=O)c1ccc(N=NN2CCOCC2)cc1	10	.	.	.
Cc1ccc(CNC(=O)C23CN(Cc4ccccc4)CC2C(c2ccc([N+](=O)[O-])cc2)=NO3)cc1 (configuration not stated)	41*	21	2	.
CCC1=C(OC(=O)N(CC)CC)N2C(=O)OC(=NCC3CC3)[C@]2(Cc2ccccc2)[C@H]2C1=CC[C@H]1C(=O)N(c3ccccc3)C(=O)[C@H]12	.	.	.	1.2
COc1ccc2nc3c(cc2c1)c(NC(=O)c1cccs1)nn3CC(C)C	2	10	37*	1
Cc1cc2c(n1-c1ccc(Cl)cc1)CC(C)(C)CC2=O	5	4	36*	1.2
O=C(CCc1ccc(Oc2cc([N+](=O)[O-])cc([N+](=O)[O-])c2)cc1)N1CCCCCC1	6	.	.	.
CCOC(=O)Cc1csc(NC(=O)CC)n1	7	-2	6	1.1
CCc1ccc(NC2=NC(C(=O)NC3CCCCC3)CC(=O)N2)cc1 (configuration not stated)	56*	7	-2	1.2
